Reference: publication PMC12136788
Changes are numbered by the printed parent chain. Whole data set: some 24,000 sequences, median “enrichment r” near 0.99, cut for the highest 2% near 3.7. The sample holds the highest values, similar sequences and a random draw of the others, so the mix is not that of the screen.

T1: UNK ZnF1-3 (human, UniProt Q9C0B0 31-174)
T1 sequence: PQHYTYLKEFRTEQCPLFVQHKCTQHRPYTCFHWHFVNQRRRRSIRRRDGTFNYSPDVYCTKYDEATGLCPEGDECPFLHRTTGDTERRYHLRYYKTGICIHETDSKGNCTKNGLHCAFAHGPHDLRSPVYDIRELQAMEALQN

B1: 28740388_28740508_4059_3pUTR_ENSMUSG00000048271_ENSMUST00000114884|mouse|control|control (ssRNA)
RNA: GGGAGUUCUACAGUCCGACGAUCUUUGAGCUGGUAACAUUCUUUCCUGAAUCUAAAACUCUGUGACCAAUCACAUAGCAGGAUCACGAAGAACAAGGUCUACAUGCAUUAUAAGCACUCGGAAACAAAAGAACACGAGAACAGCAACAGAGGAUUGAGCAUCA
B2: chr7:149068622:149068623:-_ENSMUSG00000025139_ENSMUST00000001950|mus_hu|mus_mus_mus_hu_False|58_98 (ssRNA)
RNA: GGGAGUUCUACAGUCCGACGAUCGUGAGGCCUCUGAGUGAGGUUCCUGGUCUGUCCUGGGUUAGAGUUGUUAAUAUCACUAAGUGGACCAUCUAGAACGUUCCAGUCCCGCCUGACACCUUCAUUCCCAAUGGAGAAGAAAUCCAACAGAGGAUUGAGCAUCA
B3: chr14:21343309:21343310:-_ENSMUSG00000021816_ENSMUST00000161445|mus_hu|motif|central (ssRNA)
RNA: GGGAGUUCUACAGUCCGACGAUCAGGAUCGGACCAUAACAAGUCACACAUUGGUCCAAAUGCAGGUGGCUCUUUGAAUCGGUCGGAUCUCCUAAUAUCAUCCAGUGUGUGUAUUUCUGGUGAAAGUCCACCAUGAACACAAAGCAACAGAGGAUUGAGCAUCA
B4: chr1:78194255:78194256:-_ENSG00000077254_ENST00000357428|hu_mus|motif|central (ssRNA)
RNA: GGGAGUUCUACAGUCCGACGAUCAUUGCUGUCCUCAGGAAAGCCUUUGGAGCCACUCUCAUUUUCUGCUUUCUCGCUGCUGCGGCAAGACUCGCACGACUGAAAAUCCACAUCUGACUGGCUCUUCUCUUCCUCCACCGUCUCCAACAGAGGAUUGAGCAUCA
B5: chr7:128503047:128503048:+_ENSG00000128524_ENST00000249289|hu_mus|FALSE|FALSE (ssRNA)
RNA: GGGAGUUCUACAGUCCGACGAUCGGUGGUAUCCUUCUCCACUACCAGGAAAUUAGGGUGGCGGUUCUUGUUUAGCUCCCCUAUGCCGCCCAACAGGAAACCAGUCACCGUGUCCUCGUCUCCAAUCACCGCGAUUAGCUUACCCAACAGAGGAUUGAGCAUCA
B6: chr1:58468927:58468928:-_ENSMUSG00000026034_ENSMUST00000148330|mus_mus|mus_mus_mus_hu_False|18_78 (ssRNA)
RNA: GGGAGUUCUACAGUCCGACGAUCAAUUACUGAAAAAGAUGUUCAUUACCUUAGCUAGGCCAUGUAUGAACCAAAUUACCCAAACAAAAUAAACAUGGCAAUAUAAAAAUGUUAAGAAAAUAACUUACUGUACAAAAUAACUUACAACAGAGGAUUGAGCAUCA
B7: chr1:66485654:66485655:+_ENSMUSG00000015222_ENSMUST00000024639|mus_mus|FALSE|FALSE (ssRNA)
RNA: GGGAGUUCUACAGUCCGACGAUCAAUUUUUUAUAUAAAAUUGUAACAAUUACUACAGUUGGGGGAUGAAAUUAUUUCUCUAUGGUUUGUAAAGAAUGAAUAUGACACCUGCUCAGAGCCCACUCCUGCCAAGAGCUCAUGCCUCAACAGAGGAUUGAGCAUCA
B8: chr1:66485654:66485655:+_ENSMUSG00000015222_ENSMUST00000024639|mus_mus|motif|central (ssRNA)
RNA: B7 RNA with U80G, A81G
B9: chrX:17854524:17854525:+_ENSMUSG00000037369_ENSMUST00000044484|mus_hu|motif|central (ssRNA)
RNA: GGGAGUUCUACAGUCCGACGAUCUCGUGAAUUACUCUCAUUAGUGACAAAAAGCAGAUCAAAAACCUCCACUUCACAAAUGCGGCAGUAAUGAGCUGGUUCUUCUUUUGUCCGCCCAUGCCAUAUAAUCUCUUUUCCUGCAGCCAACAGAGGAUUGAGCAUCA
B10: chr14:62214197:62214198:+_ENSG00000100644_ENST00000337138|hu_hu|FALSE|FALSE (ssRNA)
RNA: GGGAGUUCUACAGUCCGACGAUCAGCAUUAUUAUUUAUGUAAAAUGUGAAAAAAAAGGUGUAAAAAUUUUUCAACUGCCUAUGAUCAUGAUGAAAGGUUACUGCCUUCUUACAAAAAUUAUAUUGGCAUCUUCUUAAAAAUAACAACAGAGGAUUGAGCAUCA
B11: chr14:48151594:48151595:+_ENSMUSG00000037536_ENSMUST00000168833|mus_mus|FALSE|FALSE (ssRNA)
RNA: GGGAGUUCUACAGUCCGACGAUCAUUGAAGUUUUUUUAAAAAAUUUUUAACCAGACAAAAGGAUGCACAACAUUUUAAUCUAUUAUAUGAUAUUGUCUUAUUCUGUGGUGAUUAUGUUUAGUCAGCUGUUCAUAAUAUACAAUCAACAGAGGAUUGAGCAUCA
B12: chr1:58468927:58468928:-_ENSMUSG00000026034_ENSMUST00000148330|mus_mus|mus_mus_mus_hu_False|58_78 (ssRNA)
RNA: B6 RNA with C78U, C80U, C84A, A118U, A119U, A122C, C123A, U124A, U125A, A126G
B13: chr10:117127018:117127019:-_ENSMUSG00000020184_ENSMUST00000020408|mus_hu|FALSE|FALSE (ssRNA)
RNA: GGGAGUUCUACAGUCCGACGAUCAACAGAGCAAGACUCGGUCUCAAAAAAAAUAAUAAGUUACAUUUAAAUGUCAUAUACAUAUUUAAGAAAAAAAAAAACCAAGUACUUCUCAUUUAAGACAGAGUAGAAAUUAUUUAAAAUCAACAGAGGAUUGAGCAUCA
B14: 30669026_30669146_122_CDS_ENSG00000108666_ENST00000577809|human|control|control (ssRNA)
RNA: GGGAGUUCUACAGUCCGACGAUCGCGAUAGCUGUAAAGACAGUAGUGGCUGCUGGACGGCGGCUCGAGUCUCCGCUCCUCGGCUGAGCCUCCCUCUUCGCUGCUCUCUAGUUCCUUUUCAUCUCCAUCCAUCGACUCCUGCAACAACAGAGGAUUGAGCAUCA
B15: 23382874_23385586_565_CDS_ENSMUSG00000026158_ENSMUST00000027343|mouse|control|control (ssRNA)
RNA: GGGAGUUCUACAGUCCGACGAUCUUCUCUCAGGGGGAAAAGCCAUUGGAUGUACGUGUGGUUGUGCUCCAGCUUCUCGUAGUCCCCUUUCCACUUAUUUAGAACCUCUUCAAUGUAAACACCAUCCGGCUUAAAUGGAAUUUUCAACAGAGGAUUGAGCAUCA
B16: chr1:39494447:39494448:+_ENSG00000168653_ENST00000372967|hu_mus|hu_hu_hu_mus_False|58_68 (ssRNA)
RNA: GGGAGUUCUACAGUCCGACGAUCGCACCGAGCGGCGUUCUUAUAGGGCUGUUCUGCGCUUAGGAACGUCAACCAUCGAUCUAUGUUGAUGCCCAGCUUUUUCUGUAUGUCAAGGAAAGGCAUGGCUCUGCAGUGCCCUUGUCACAACAGAGGAUUGAGCAUCA
B17: chr3:179287964:179287965:+_ENSG00000136518_ENST00000429709|hu_hu|hu_hu_hu_mus_True|38_38 (ssRNA)
RNA: GGGAGUUCUACAGUCCGACGAUCCUUGAGUGGUGAGAUGGCCUCCAUGUUCUCCCUGGGCACGCGGAGGGCAUUGGUGUCUAUGUAGUAGGUGGGCCCGCCUUGUUUGCCUUUGUCACCAUCAAUCUCCAUCAUUGUACUUCCCAACAGAGGAUUGAGCAUCA
B18: chr1:58468927:58468928:-_ENSMUSG00000026034_ENSMUST00000148330|mus_mus|mus_mus_mus_hu_False|18_88 (ssRNA)
RNA: GGGAGUUCUACAGUCCGACGAUCAAUUACUGAAAAAGAUGUUCAUUUAUUUGGUUUUGUACUUAAUGAACCAAAUUACCCAAACAAAAUAAACAUGGCAAUAUAAAAAUGUUAAGAAAAUAACUUACUGUACAAAAUAACUUACAACAGAGGAUUGAGCAUCA
B19: chr1:58468927:58468928:-_ENSMUSG00000026034_ENSMUST00000148330|mus_hu|FALSE|FALSE (ssRNA)
RNA: GGGAGUUCUACAGUCCGACGAUCAAUUACUGAAAAAGAUGUUCAUUACCUUAGCUAUGUACUUAAUGAACCAAAUUACCCAAACAAAAUAAACAUGGCAAUAUAAAAAUGUUAAGAAUUUACAAAGCUGUACAAAAUAACUUACAACAGAGGAUUGAGCAUCA
B20: chr1:185277986:185277987:-_ENSG00000116679_ENST00000392007|hu_mus|FALSE|FALSE (ssRNA)
RNA: GGGAGUUCUACAGUCCGACGAUCCUGCUUGACUCGGUCCAUCUUCAGCUUCUUGGCUGCAGAAUAAACAUCUUUUACUAAUUCCUUAUCAGCUUUCAACUGAGCCGUGUAUGCAUAAUUCAGCAAGACUUCAACAGCUUCUGGCAACAGAGGAUUGAGCAUCA
B21: chr13:100194382:100194383:-_ENSMUSG00000052727_ENSMUST00000064762|mus_mus|motif|central (ssRNA)
RNA: GGGAGUUCUACAGUCCGACGAUCUCCUGUAAAUGAAAACAUUUGUUAAAAAGUUCAUCUAUGAAAAGUUCUCGAGUAGCGGAAAAAAAAAAAAAAAAAAAAAAAAAUCUUCUGUACAUGUGUUCCCAUGUGUUGAAAUUAAUGCAACAGAGGAUUGAGCAUCA
B22: chr4:54876292:54876293:-_ENSG00000109220_ENST00000263921|perfect_dup|motif|central (ssRNA)
RNA: GGGAGUUCUACAGUCCGACGAUCCUAUAAAUAAAGUAAAUGCUAAUCUGGUCGAAAAAUCGGUGUCUUUGGUAAAAAUUCGGUGAGGAUGACAUAUUCCAUCAUGUUAUUCGUUUCACAUUUCCUUUUGCUCAGUCUCCAAUGCAACAGAGGAUUGAGCAUCA
B23: chr13:100194382:100194383:-_ENSMUSG00000052727_ENSMUST00000064762|mus_mus|FALSE|FALSE (ssRNA)
RNA: B21 RNA with G80U, G81A
B24: chr11:57926588:57926589:+_ENSMUSG00000020515_ENSMUST00000020822|mus_hu|FALSE|FALSE (ssRNA)
RNA: GGGAGUUCUACAGUCCGACGAUCGUCAAUCCCUUCCUCUUCAUGCUUCUGAAACUGUAGUCCUGAGUUAGCAAGGAGAUCUAUGGAAUCCUGGGAGUACAUGUCCUCUGUAAGGUUAAAUUUGAAAUUGAACUGCCAAGUAUUCAACAGAGGAUUGAGCAUCA
B25: chr13:100194382:100194383:-_ENSMUSG00000052727_ENSMUST00000064762|mus_hu|FALSE|FALSE (ssRNA)
RNA: GGGAGUUCUACAGUCCGACGAUCUCCUGUAAAUGAAAACAUUUGUUAAAAAGUUCAUCUAUGAAAAGUUCUCACAUAUCUUAAAAAAAAAAUUCUUCUGUACACUUGUUCCCAUAAUUAUGUUGAAAUUAAUGGAAAAUUUAACAACAGAGGAUUGAGCAUCA
B26: chr15:80390846:80390847:+_ENSG00000086666_ENST00000559775|hu_hu|FALSE|FALSE (ssRNA)
RNA: GGGAGUUCUACAGUCCGACGAUCCUGUCCUGUAUCUUGAGACAGACAUUAGCUUUCUGCCUUCCCUAUUCUCAUAAGCAGCUACUUAAAAGUUUUGAAUUUUAUGCAAGAAAACAUUUUAAAGCCUUCUGUGUUUUACUGCAGCAACAGAGGAUUGAGCAUCA

molecular target: T1, UNK ZnF1-3; experiment: nsRBNS (natural sequence RNA bind-n-seq); RBNS binding buffer (assumed for nsRBNS): 25 mM Tris pH 7.5, 150 mM KCl, 3 mM MgCl2, 0.01% Triton X-100, 500 ug/ml BSA, 20 U/ml SUPERase-In, 4 C; UNK is unkempt and MSI1 is Musashi-1; names of the RNAs are library labels; protein concentration not given here; high values mean tight binding

Binder | binding signal [enrichment R]
B1 | 1.22
B2 | 0.755
B3 | 0.921
B4 | 0.703
B5 | 0.494
B6 | 1.35
B7 | 2.92
B8 | 4.27
B9 | 0.845
B10 | 29
B11 | 3.47
B12 | 3.96
B13 | 18
B14 | 0.51
B15 | 0.65
B16 | 0.515
B17 | 0.571
B18 | 6.29
B19 | 1.24
B20 | 0.806
B21 | 5.84
B22 | 1.46
B23 | 5.73
B24 | 1.01
B25 | 1.06
B26 | 0.755
